These results are taken from PubChem BioAssay.

The structures appear in SMILES notation. Where “and” joins values, the source holds several entries; their conditions need not be identical. Equal values may be shown once. For some assays here: Measured potencies and affinities stand elsewhere. The source holds several records for some structures; these can differ, active in one and inactive in another. Calls of active or inactive are those of the source. Rule as the data show it, unless noted: active = parasite load remaining mostly below about 12% (no sharp cut-off); inactive = mostly above about 10%.

Usually inhibition stands for the drop in the measured response relative to a control, in per cent. As a reminder, the viability is a read-out of living cells in per cent, often relative to untreated cells.

A short description of experiment [1]: polyglutamine-triggered caspase-3 activation inhibitors, cell-based (AID 1583). As to conditions: polyglutamine-induced caspase-3 activation, cell assay; stronger effect = higher value;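 tested at 10 µM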.
Experiment [2] in a line: suppressors of polyQ aggregation in yeast, 75Q-TubU reporter (AID 1593). As to conditions: Yeast 75Q polyglutamine aggregation reporter.
Experiment [3] is described as follows: rescue of polyQ-huntingtin neuronal dysfunction in worms, whole organism, C. elegans mechanosensory neurons, N-terminal huntingtin (AID 1599). As to conditions: touch response, stronger effect = higher value.
A short description of experiment [4]: inhibitors of mitochondrial cytochrome c release, biochemical, purified mitochondria (AID 1603).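 Also: mouse liver mitochondria challenged with calcium chloride; signal normalized to the plate average as 100%.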 As to conditions: stronger effect = lower value.
The nature of experiment [5]: inhibitors of polyQ protein aggregation (AID 1604). As to conditions: polyglutamine-induced protein aggregation inhibition assay; stronger effect = higher value; tested at 2.5 µM.
Experiment [6] can be described thus: enhancers of glutamate uptake in motor neurons, MN-1 cell line (AID 1612).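 Also: tested at 1 µM final; 0% = mean of DMSO vehicle wells on each plate; positive means more glutamate uptake than control and negative means less.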 Particulars: MN-1 motor neuron cells, stronger effect = higher value.
The nature of experiment [7]: suppressors of polyglutamine aggregation in yeast, 75Q-TubH (AID 1616). As to conditions: S. cerevisiae 75Q-TubH polyglutamine aggregation suppression; stronger effect = higher value.
Experiment [8] is described as follows: liver-stage malaria parasite growth inhibition, primary screen, cell-based, HepG2, luciferase luminescence, HepG2 viability (AID 624349).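 Also: 100% = mean of DMSO negative control wells on the same plate.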 As to conditions: P. berghei liver stage in HepG2, luciferase luminescence, concentration not given here; parasite load remaining: stronger effect = lower value; viability: measured here: HepG2 viability without parasites.
Experiment [9] is described as follows: differential killing of epithelial or mesenchymal cells, primary screen, imaging, PC-3E GFP, TEM4-18 mCherry, co-culture (AID 1345086;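 active = compounds killing one labelled cell type while sparing the other, by normalised counts and ratio limits, not self-fluorescent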;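 as to all read-outs here: cells exposed to compound for 72 h before imaging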;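 as to red/green cell ratio (normalised): normalised mesenchymal count divided by normalised epithelial count so high means epithelial killing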). As to conditions: imaging cell counts, at 1 µM; for red/green cell ratio (normalised): actives lie on both sides, counts scaled to control wells, 1 = unselective.
A short description of experiment [10]: sensitizers of A549 cells to miR-34 induction, primary screen, imaging, A549 dox-inducible miR-34, nuclei and caspase counts (AID 1347080;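 active = compounds whose cell count with miR-34 switched on is under 0.7 times the count with it off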). As to conditions: A549 miR-34 inducible, Hoechst nuclei count, 48 h.
A short description of experiment [11]: reducers of polyQ inclusions in PC12 cells, cell-based, NGF-treated PC12, GFPQ80 (AID 1614).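 Also: lower means fewer inclusions and 0 means no inclusions at all.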 As to conditions: PC12 NGF-treated GFP-polyQ80 inclusion reduction.
Experiment [12] in a line: viability rescue of complex I mutant cybrids, primary screen, cell-based, galactose medium, ATP luminescence (AID 1645843;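 active = z-score of at least 1.8 in each of two replicates, scored against plate mean and spread of sample wells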;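 also: positive z means more ATP and so rescue of galactose-driven cybrid death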). As to conditions: complex I mutant cybrid cells, 72 h, stronger effect = higher value.
[13] abbreviates: measured here: epithelial PC-3E GFP cell survival.
The mark [14] stands for this setting: measured here: mesenchymal TEM4-18 mCherry cell survival.
Setting [15] is: stronger effect = lower value, cell number ratio, induced over uninduced.
[16] abbreviates: measured here: relative caspase fold change +Dox/-Dox.
Where [17] appears, read: measured here: total cells with miR-34 induction, stronger effect = lower value.
The mark [18] stands for this setting: measured here: total cells without miR-34 induction.

Turning to `CC12CCC3C(=CCc4cc(O)ccc43)C1CCC2=O` (configuration not stated), the inhibition in experiment [1] was -18.1%. Also, in [2], the score was 0.86. The compound also returned a rescue above control in [3] of 0.8. The cytochrome c release ratio in [4] came out at 0.66. In addition, the inhibition of aggregation in [5] was 84.7%. In experiment [6], the glutamate uptake change was 1.39%. In experiment [7], the aggregation suppression score is 0.518. Also, the parasite load remaining in experiment [8] is 112% (inactive) and 14% (inactive). In addition, in experiment [8], the viability was 72.6% and 110%. The red/green cell ratio (normalised) in experiment [9] was 1.28 (inactive). Further, the normalised cell number is 1.14 in [9] (setting [13]) and 1.45 in experiment [9] (setting [14]). In addition, the fold change is 0.897 (inactive) in experiment [10] (setting [15]) and 0.851 in experiment [10] (setting [16]). Further, the cell count in [10] (setting [17]) is 11100; in experiment [10] (setting [18]), 12400.

In the case of `C[C@H]1CC2C([C@@H](O)C[C@@]3(C)C2CC[C@]3(O)C(=O)CO)[C@@]2(C)C=CC(=O)C=C12` (some centres not stated), the inhibition in experiment [1] was found to be 13.3%. For the same compound, the score in experiment [2] worked out at 1.06. For the same compound, in experiment [3], the rescue above control was -2. In addition, the cytochrome c release ratio in experiment [4] was 0.64. The compound also displayed an inhibition of aggregation in [5] of 83.1%. For the same compound, the glutamate uptake change in [6] was 14.1%. Moreover, the inclusion score in [11] turned out to be 2. In addition, the aggregation suppression score in experiment [7] came out at 1.35. Further, in experiment [8], the parasite load remaining was 110% (inactive) and 67.7% (inactive). Besides, the viability in experiment [8] is 78.4% and 89.4%. The red/green cell ratio (normalised) in [9] is 1.21 (inactive). In addition, the normalised cell number in experiment [9] (setting [13]) amounted to 1.36; in experiment [9] (setting [14]), 1.64. Also, the fold change in [10] (setting [15]) is 0.922 (inactive); in experiment [10] (setting [16]), 1.43. The cell count in [10] (setting [17]) stood at 7440; in experiment [10] (setting [18]), 8070.

As to `C#C[C@]1(O)CCC2C3CCC4=C(CCC(=O)C4)C3CC[C@@]21C` (some centres not stated), the inhibition in [1] was -10.6%. Also, in experiment [2], the score is 0.8. For the same compound, the rescue above control in experiment [3] was -0.46. Moreover, the cytochrome c release ratio in experiment [4] is 1.11. For the same compound, the inhibition of aggregation in experiment [5] is 55.6%. Also, the glutamate uptake change in experiment [6] was -10.2%. In [7], this compound came in with an aggregation suppression score of 0.537. For the same compound, the parasite load remaining in experiment [8] is 73.4% (inactive) and 48.3% (inactive). In addition, in experiment [8], the viability is 71.3% and 92%. Also, the red/green cell ratio (normalised) in experiment [9] was 1.12 (inactive). The normalised cell number was determined as 1.18 in [9] (setting [13]) and 1.32 in experiment [9] (setting [14]). Besides, the fold change in experiment [10] (setting [15]) was 0.929 (inactive); in experiment [10] (setting [16]), 1.51. The cell count in [10] (setting [17]) was 11200; in experiment [10] (setting [18]), 12100.

In the case of `C#C[C@]1(O)CCC2C3CCc4cc(OC)ccc4C3CC[C@@]21C` (some centres not stated), the parasite load remaining in [8] is 13.7% (inactive). Moreover, the viability in experiment [8] amounted to 131%. Moreover, the red/green cell ratio (normalised) in experiment [9] is 1.01 (inactive). The normalised cell number in experiment [9] (setting [13]) came out at 1.1; in experiment [9] (setting [14]), 1.11. Also, the fold change in [10] (setting [15]) was 0.913 (inactive) and 0.85 (inactive); in [10] (setting [16]), 1.29 and 1.24. The cell count is 8740 and 9660 in experiment [10] (setting [17]); 9570 and 11400 in [10] (setting [18]). Also, the z-score in experiment [12] was -1.44 (inactive).

On to `C=C[C@H]1CN2CC[C@H]1C[C@@H]2[C@H](O)c1ccnc2ccc(OC)cc12`, for which the inhibition in experiment [1] is -2.2%. Moreover, the score in [2] is 1.5. In addition, in experiment [3], the rescue above control was -7.29. Moreover, the cytochrome c release ratio in experiment [4] was determined as 0.97. This compound came in with an inhibition of aggregation in experiment [5] of 9.09%. The glutamate uptake change in [6] stood at 13.1%. The aggregation suppression score in experiment [7] is 1.58. Moreover, the parasite load remaining in experiment [8] is 68.2% (inactive) and 15.1% (active). Moreover, in experiment [8], the viability was 72.3% and 81.3%. Further, the red/green cell ratio (normalised) in experiment [9] is 1.16 (inactive). The normalised cell number in experiment [9] (setting [13]) was 1.05; in [9] (setting [14]) it was 1.21. The fold change is 0.948 (inactive) in [10] (setting [15]) and 2.86 in [10] (setting [16]). Moreover, the results for the cell count in [10] (setting [17]) and in [10] (setting [18]) were 10900 and 11500, respectively.

Turning to `CO[C@@]1(NC(=O)CSCC#N)C(=O)N2C(C(=O)O)=C(CSc3nnnn3C)CSC21` (some centres not stated), the inhibition in experiment [1] turned out to be 20.8%. The same compound had a score in experiment [2] of 1.29. In [3], the rescue above control was -0.81. The cytochrome c release ratio in experiment [4] came out at 0.56. The compound further registered an inhibition of aggregation in experiment [5] of 33.3%. Moreover, the glutamate uptake change in experiment [6] is -5.52%. In addition, in experiment [11], the inclusion score is 2. The same compound yielded an aggregation suppression score in experiment [7] of 1.5. Moreover, the parasite load remaining in experiment [8] was 99.4% (inactive) and 54.5% (inactive). In addition, in experiment [8], the viability was 73% and 111%. For the same compound, the red/green cell ratio (normalised) in [9] is 0.89 (inactive). For the same compound, the normalised cell number was 1.07 in [9] (setting [13]) and 0.95 in experiment [9] (setting [14]). In addition, the fold change in experiment [10] (setting [15]) was 0.923 (inactive); in [10] (setting [16]), 3.61. Moreover, the cell count worked out at 12200 in [10] (setting [17]) and 13200 in experiment [10] (setting [18]).
